From PubChem BioAssay (Tox21) come the findings set out here.

Results filed as inconclusive are left out. A number with no mark means an inactive call. Active and inactive are the calls of the source. Calls follow the shape of the full dose curve.
% is scaled to controls: 0 for no effect and ±100 for the full control effect; potency is read from the fitted curve at half-maximal effect.

This experiment is described as follows: p53 small molecule agonists, cell-based qHTS assay with rat liver microsomes: qHTS cell viability counter screen (AID 1963580). Also: nearly all actives have a fitted effect of over 45% in size. Particulars: p53RE-bla HCT-116 + rat microsomes, ATP viability, 16 h; series mostly up to 66 µM; activity change, negative = cytotoxicity: at the top concentration. In a few lines:
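Cytotoxicity counter screen: intracellular ATP measured by CellTiter-Glo luminescence in the same wells as the beta-lactamase reporter read, on HCT-116 p53RE-bla cells exposed 16 h at 37 C to compounds with rat liver microsomes and NADPH, each 0.5 mg/mL final.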
(In qHTS, concentration-response curves come from the screen itself.)
As to `ClCBr`, the “activity change, negative = cytotoxicity” value was 2.04%.
With `O=C1CN=C(c2ccccc2)c2cc([N+](=O)[O-])ccc2N1`, the “activity change, negative = cytotoxicity” value was -2.9% [at 30.3 µM].
On the same count and under the same terms, for `C#CC(C)(C)O` the value was 2.86%.
The same measure, in the same setting: the value for `Brc1cccc(-c2ccccc2)c1` was -2.78%; that for `CC[N+]1(CCOC(=O)C(O)(c2ccccc2)c2ccccc2)CCCCC1` was 8.2% [at 30.3 µM]; that for `CCCCOC(=O)c1ccccc1N` was 1.78%.
On to `ClCCCCBr`, for which the “activity change, negative = cytotoxicity” value is -20.3%.
For `O=S(=O)(Cl)c1ccccc1`, the “activity change, negative = cytotoxicity” value was -0.305%.
In the case of `CC(C)CC(N(C)C)C1(c2ccc(Cl)cc2)CCC1` (centres undefined), the Potency was 0.793 µM (active).
`C[N+]1(CCC(C(N)=O)(c2ccccc2)c2ccccc2)CCCCC1`: the “activity change, negative = cytotoxicity” value is 2.77% [at 30.3 µM].
Turning to `Nc1ccc([N+](=O)[O-])cc1[N+](=O)[O-]`, the “activity change, negative = cytotoxicity” value is 5.09%.
For `ClCCCCCCCl`, the “activity change, negative = cytotoxicity” value was 18.6%.
Turning to `CCNc1nc(NC(C)C(C)C)nc(SC)n1` (centres undefined), the “activity change, negative = cytotoxicity” value was 18.9%.
Turning to `CC(C)CC(C)Nc1ccc(Nc2ccccc2)cc1` (centres undefined), the Potency was 45 µM (active).
Take `CC1(C)COP(Oc2ccccc2)OC1`: the “activity change, negative = cytotoxicity” value is 0.867%.
Same read-out and setting: for `CNC(=O)O/N=C(\C)SC` the value was -1.12%.
The same measure, in the same setting: the value for `C[C@H](N)C(=O)c1ccccc1` was -6.05%.
For `O=C1OC(=O)C2C1C1(Cl)C(Cl)=C(Cl)C2(Cl)C1(Cl)Cl` (centres undefined), the “activity change, negative = cytotoxicity” value is 0.413%.
Still for that read-out and setting: for `Nc1cc2c3c(c1)C(c1ccccc1)=N[C@@H](NC(=O)c1cccnc1)C(=O)N3CC2` the value was -0.0883%; for `O=C(Nc1ccc(F)cc1F)c1cccnc1Oc1cccc(C(F)(F)F)c1`, -1.84%; for `CC(C)C(Br)C(=O)NC(N)=O` (centres undefined), 11.2% [at 30.3 µM].
Still for that read-out and setting: the value for `CCC1(c2cccc(O)c2)CCCCN(C)C1` (centres undefined) was 0.123% [at 30.3 µM]; that for `Fc1ccc(C2(Cn3cncn3)OC2c2ccccc2Cl)cc1` (centres undefined) was -7.9%.
Same read-out and setting: for `O=C(O)[C@H](O)[C@@H](O)C(=O)O` the value was -15.6%.
With `CN1C(=O)COc2c(C(=O)NC3CN4CCC3CC4)cc(Cl)cc21` (centres undefined), the “activity change, negative = cytotoxicity” value was -4.86% [at 30.3 µM].
On the same count and under the same terms, for `COc1c2c(cc3c1OCO3)CCN(C)C2` the value was -0.367% [at 30.3 µM]; for `O=[N+]([O-])c1cc(Cl)c(Cl)cc1Cl`, 6.19%.
Still for that read-out and setting: the value for `ClC(Cl)C(Cl)(Cl)Cl` was 0.372%; that for `c1ccc(Nc2ccc(Nc3ccccc3)cc2)cc1` was -0.746%.
Same read-out and setting: for `Cc1cnc2c(C(=O)O)c(Cl)ccc2c1` the value was 0%; for `Cc1ccn2nc(S(=O)(=O)Nc3c(F)cccc3F)nc2n1`, 8.06%; for `CCCCC(CC)COP(=O)(Oc1ccccc1)Oc1ccccc1` (centres undefined), -5.43%.
As to `C[C@]12CC[C@@H]3c4ccc(OC(=O)N(CCCl)CCCl)cc4CC[C@H]3[C@@H]1CC[C@@H]2O`, the “activity change, negative = cytotoxicity” value was 5.7% [at 30.3 µM].
Same read-out and setting: the value for `CC(C)(N)Cc1ccc(Cl)cc1` was 17.9% [at 30.3 µM]; that for `N#Cc1c2ccccc2cc2ccccc12` was -3.59%; that for `N#Cc1c[nH]cc1-c1cccc2c1OC(F)(F)O2` was -2.69%.
Same read-out and setting: for `C=CC(=O)OCC` the value was 2.2%.
On the same count and under the same terms, the value for `CNC(=O)O/N=C(\C)C(C)S(C)(=O)=O` (centres undefined) was -11.6% [at 623 µM]; that for `Cc1ccc2cc3c(ccc4ccccc43)c3c2c1CC3` was -1.23% [at 30.3 µM].
